TDP1 cell noCPT = qHTS for Inhibitors of human tyrosyl-DNA phosphodiesterase 1 (TDP1): qHTS in cells in absence of CPT; DT40 Tdp1-/- hTDP1 cells, no CPT, ATP luminescence, 48 h; Potency, µM (top dose mostly 46.2 µM), most hits filed as inhibitors; hit rate 15% among 420,000; AID 686978, 2013; note: nearly all actives have a fitted effect of over 55% in size
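A cellular qHTS used chicken DT40 cells lacking endogenous Tdp1 but carrying stably transfected human TDP1. Compounds were applied without camptothecin, and cell growth kinetics were judged by ATP-dependent luminescence after ≥48 hr.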
ELG1 repair inh = inhibitors of ELG1-dependent DNA repair in HEK293T cells; HEK293T ELG1-luciferase reporter, luminescence, 16 h; DNA damage induced by 5-fluorouridine; Potency, µM (doses to about 46.1 µM), actives largely listed as inhibitors; hit rate 2.3% among 330,000; AID 504467; note: nearly all actives have a fitted effect of over 55% in size
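In this reporter screen, reduction of luminescence relative to DMSO vehicle indicated activity. Compounds and 5-fluorouridine were added together to 2,000 cells per well, incubated for 16 hr at 37 °C, then developed with ONE-Glo.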
IL1B secr inh = inflammasome signaling inhibition, IL-1 beta readout; THP-1 LPS/ATP IL-1B secretion, AlphaLISA, 16 h; active compounds read low; activity change, % at 57.5 µM; hit rate 4.7% among 360,000; in the data active = activity change below about -50%; inconclusive = mostly about -30% to -49%
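Secreted IL-1B measured by AlphaLISA bead assay after 16 h compound exposure of THP-1 cells; compounds (final up to 57.5 uM) added 1 h before LPS (250 ng/mL) and ATP (1.25 mM) stimulation; lower signal means less secretion.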
HT1080NT lethal = kills 2HG-producing HT-1080-NT fibrosarcoma cells | HT-1080-NT fibrosarcoma viability, CellTiter-Glo ATP luminescence, 48 h | Potency, µM (highest dose often 46.1 µM), actives largely listed as cytotoxic | hit rate 1.6% among 360,000;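 note: NT is the 2HG producing partner of a matched IDH1 knockdown line; nearly all actives have a fitted effect of over 55% in size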
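Viability of the 2HG-overproducing fibrosarcoma line after 48 hours of compound exposure at 37 degrees C was determined by luminescence with CellTiter-Glo, and concentration-effect curves were then fitted and categorized.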
HT1080 IDH1KD tx = toxicity to HT-1080 IDH1 knockdown cells (counter line). HT-1080 IDH1 knockdown viability, ATP luminescence, 48 h. Potency, µM (titrated, usually from 46.1 µM), usual class: cytotoxic. hit rate 2% among 360,000. AID 686971
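Assay cells: HT-1080 with IDH1 knockdown, 750 per well, RPMI/5% FBS. Exposure: 48 h at 37 °C following 2 h pre-incubation. Read: CellTiter-Glo luminescence; fitted concentration-response, curve class assigned.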
DT40 TDP1 CPT = DT40-hTDP1 cell growth loss with CPT; chicken DT40 Tdp1-/-;hTDP1 cells + 20 nM CPT, ATP luminescence, 48 h; Potency, µM (titrated, usually from 46.2 µM), hits mostly inhibitors; hit rate 12% among 420,000; note: nearly all actives have a fitted effect of over 55% in size
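Cell growth measured by CellTiter-Glo luminescence after a minimum 48 h, 37 C compound exposure with 20 nM CPT in Tdp1-knockout DT40 cells stably expressing hTDP1, seeded 400/well; qHTS titration format.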
Hits are given with their value; – = inactive; ? = inconclusive; · = no result given. A selection: hits, their analogues and other compounds. The true share with any hit is near 19%. Unless noted, calls come from the whole dose curve; as a rule, active = well fitted curve in the direction sought with a large enough effect; inconclusive = small, poorly fitted or top-dose-only effect, or another doubt; inactive = no such curve, though single readings can be large; an effect the other way counts as inactive or inconclusive.

SMILES | TDP1 cell noCPT | ELG1 repair inh | IL1B secr inh | HT1080NT lethal | HT1080 IDH1KD tx | DT40 TDP1 CPT
COc1ccc(/C=C/C(=O)c2c(O)n(CCC3=CCCCC3)c(=O)[nH]c2=O)cc1 | ? | ? | – | – | – | 6.5µM
COc1cccc(C2(C#N)CCN(C)CC2)c1 | – | – | – | – | – | –
COc1ccc(C(c2nnnn2-c2ccc(OC)cc2)N2CCC(n3c(=O)[nH]c4ccccc43)CC2)cc1 (configuration not stated) | 9.2µM | · | ? | ? | ? | 18.4µM
C[C@]12C=CC(=O)C=C1CC[C@@H]1C2=CC[C@]2(C)[C@@H](C(=O)CN3CCN(c4cc(N5CCCC5)nc(N5CCCC5)n4)CC3)CC[C@@H]12 | 13µM | · | ? | – | – | 18µM
CCCCCCC(=O)N/N=C/c1c(O)n(CCCC)c(=S)[nH]c1=O | 18µM | ? | – | ? | ? | ?
Cc1c(P(=S)(c2ccccc2)c2ccccc2)[n+]2ccccc2n1C | 4.11µM | ? | – | – | – | 5.8µM
CCOc1ccc(N2C(=O)NC(=O)/C(=C\c3ccc(N4CCCCC4)o3)C2=O)cc1 | – | ? | – | – | – | –
COC(=O)C1=C(c2cc3ccccc3o2)C[C@@H]2CC[C@H]1N2C(=O)NCc1ccc(C(F)(F)F)cc1 | · | · | ? | 21µM | ? | ?
O=C(/C=C/c1ccc2c(c1)OCO2)c1c(O)n(CCC2=CCCCC2)c(=O)[nH]c1=O | 5.8µM | – | – | – | – | ?
CC(=O)N1CCN(c2ccc(N=Cc3c(O)n(Cc4ccccc4)c(=O)[nH]c3=O)cc2)CC1 | ? | – | – | – | – | ?
Cc1ccc(OC(=O)N(C)C[C@H]2OCc3cnnn3CCCC(=O)N([C@H](C)CO)C[C@@H]2C)cc1 | ? | · | – | – | – | ?
CCCOc1ccc(N2C(=O)CC(N3CC=C(c4ccccc4)CC3)C2=O)cc1 (configuration not stated) | ? | – | – | – | – | –
C=C1C(C)C2C(Cc3ccccc3)NC(=O)C23C(OC(C)=O)C=CC(C)(O)CC(C)CC=CC3C1O (configuration not stated) | 0.731µM | · | – | – | ? | 0.461µM
O=C1NC(=S)N(c2ccc(F)cc2)C(=O)/C1=C/c1ccco1 | · | – | · | · | · | ·
CCCC[N+]12CCC(CC1)C(C(O)(c1ccccc1)c1ccccc1)C2 (configuration not stated) | – | – | – | – | – | –
COC(=O)C1=C(c2ccc(OC)c(OC)c2)C[C@@H]2CC[C@H]1N2C(=O)NC1Cc2ccccc2C1 | – | ? | – | – | – | ?
O=C(Nc1ccon1)c1cccn(Cc2ccccc2)c1=O | ? | · | · | · | · | –
CC(=O)N1CCCc2cc(S(=O)(=O)N3CCCC(C(=O)N4CCN(c5ccccc5F)CC4)C3)ccc21 (configuration not stated) | 5.8µM | · | · | · | · | 3.7µM
CCCc1cc(N2CCN(c3cccc(C)c3C)CC2)n2cnnc2n1 | 18µM | · | · | · | · | 16µM
Cc1nc2ccccc2c(=O)n1-c1cc(F)ccc1F | – | – | – | – | – | –
CCCCCCCn1c(=O)c(C(=O)Nc2cnccn2)c(O)c2ccccc21 | 0.58µM | ? | · | – | ? | 0.82µM
CCCCCCn1c(=O)c(C(=O)Nc2cccc(C)n2)c(O)c2ccccc21 | 3.7µM | – | – | – | – | 3.7µM
Cc1ccc2c(c1)CC1(CN2C)C(=O)NC(=O)N(C(C)C)C1=O (configuration not stated) | ? | – | – | – | – | 18.4µM
c1ccc(OCc2ccc(CCCN3CCOCC3)cc2)cc1 | 21µM | ? | – | – | – | ?
Cc1cc(OCC(=O)NC(Cc2ccc(Cl)cc2)C(=O)O)c2c3c(c(=O)oc2c1)CCC3 (configuration not stated) | – | – | – | – | – | –
SMILES | TDP1 cell noCPT | ELG1 repair inh | IL1B secr inh | HT1080NT lethal | HT1080 IDH1KD tx | DT40 TDP1 CPT
N#Cc1ccc(C(=O)N2Cc3cnnn3-c3ccccc3C2C#N)cc1 (configuration not stated) | – | · | – | – | – | –
O=C1c2ccccc2C(=O)N1SC1CCCCC1 | 3.7µM | ? | – | – | – | 3.7µM
C[C@@]12C(=O)N(Cc3ccco3)CC(=O)N1[C@H]1c3ccccc3OC[C@@H]1[C@@H]2c1ccccc1 | ? | – | – | – | – | ?
c1cnc2ccc(C(c3nnnn3C3CCCCC3)N3CCN(C4CCCCC4)CC3)cc2c1 (configuration not stated) | 13µM | · | – | – | – | 13µM
CC(C)c1ccc(NC(=O)N2C[C@H]3C[C@@H](C2)c2cccc(=O)n2C3)cc1 | – | ? | – | – | – | –
CCOC(=O)[C@]12Cc3ccc(C)cc3[C@H]1N(C1CCCCC1)C(=O)c1ccccc12 | 2.31µM | · | -117.8 | 8.2µM | 5.8µM | 2.59µM
CCC1CN2CCc3cc(OC)c(OC)cc3C2CC1CC1NCCc2c1[nH]c1ccc(O)cc21 (configuration not stated) | 0.082µM | · | -101.3 | 0.411µM | 0.184µM | 0.146µM
OC(CNC1CCCCC1)C(F)(F)F (configuration not stated) | – | – | – | – | – | –
Nc1ccc(Cl)cc1C(=O)c1ccccc1Cl | ? | – | – | ? | ? | –
CC1(C)C(=O)C=C[C@@]2(C)C1CC(O)[C@]1(C)C2CC[C@@]2(C)C(c3ccoc3)OC(=O)C3O[C@]312 (some centres not stated) | 12µM | · | · | · | · | 13µM
COc1ccc(Cl)cc1C(=O)Nc1ccc([N+](=O)[O-])cc1Cl | – | · | · | · | · | ?
COCCNC(=O)N1[C@H]2CC[C@@H]1C(C(=O)OC)=C(c1ccc(-c3ccccc3)c(F)c1)C2 | 1.84µM | – | – | – | – | 1.84µM

High-throughput results: PubChem BioAssay, National Center for Advancing Translational Sciences (NCATS)
